Assay results published in PubChem BioAssay (NCATS).
Several values for one entry are separate records, joined by “and”; a condition that tells them apart may be missing. Equal values may be shown once. Records with an inconclusive call do not appear. Activity calls are given as the source filed them. Unless noted, calls follow the shape of the dose curve; as a rule, active = well fitted curve in the direction sought with a large enough effect; inconclusive = small, poorly fitted or top-dose-only effect, or another doubt; inactive = no such curve, though single readings can be large; an effect the other way counts as inactive or inconclusive.

How the values were obtained:
[1] = qHTS for compounds that reverse cellular toxicity of Amyloid beta (A-beta) peptide in yeast: LOPAC Validation Assay (AID 720559); conditions: Potency: rescue of growth toxicity; also: potency is read from the fitted curve at half-maximal effect
Summary of the method: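 Here, A-beta-toxic yeast grow with test compounds at 30 C for 48 hr before optical density at 600 nm is recorded; data are normalized against DMSO and the FeCl3-clioquinol control.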

[2] = qHTS for Activators of Parkin Expression: LOPAC Validation Assay (NLuc Reporter) (AID 720572; also: potency is read from the fitted curve at half-maximal effect)
Summary of the method: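 Neuronal cells with a Parkin promoter-driven FLuc/NLuc coincidence reporter were treated 24 h at 37 C in 7-point dose response (LOPAC). NLuc luminescence read after FLuc; signals normalized to DMSO and positive control (100%).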

[3] = qHTS for Activators of Parkin Expression: LOPAC Validation Assay (FLuc Reporter) (AID 720573;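 also: 0% = DMSO and 100% = positive control compounds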)
Summary of the method: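 Readout is FLuc luminescence from neuronal reporter cells (Parkin promoter, FLuc plus NLuc) after 24 h compound exposure in dose response. Values normalized to neutral DMSO and positive-control compounds.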

[4] = target: T1, Hexokinase-4 (Homo sapiens) + Glucokinase regulatory protein (Homo sapiens) (UniProt P35557+Q14397); assay: qHTS assay for inhibitors of recombinant human GCK-GKRP interaction: Diaphorase-coupled assay (AID 743205)
Summary of the method: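 Signal derives from resorufin generated by diaphorase, linked to GCK turnover of glucose (5 mM) and ATP (0.4 mM). Enzyme complex was added after a 20-minute compound preincubation and monitored for 30 minutes.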

[5] = target: T1, Hexokinase-4 (Homo sapiens) + Glucokinase regulatory protein (Homo sapiens); assay: qHTS assay for inhibitors of recombinant human GCK-GKRP interaction: ADP-Glo assay (AID 743206);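 also: plate controls were DMSO plus enzyme for no effect and no enzyme for full effect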
Summary of the method: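 GST-GCK and FLAG-GKRP (15 nM each in the dispensed mix, with 2 uM S6P) react with 0.4 mM ATP and 5 mM glucose (final) in Hepes pH 7.6 for 60 min at room temperature. ADP is measured by ADP-Glo luminescence.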

[6] = target: T1, Hexokinase-4 (Homo sapiens) + Glucokinase regulatory protein (Homo sapiens); assay: qHTS assay for inhibitors of recombinant human GCK-GKRP interaction: HTRF assay (AID 743207); also: potency is read from the fitted curve at half-maximal effect
Summary of the method: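 Titration screening format: recombinant GST-GCK and FLAG-GKRP at 5 nM, S6P at 2 uM, labelled anti-tag antibodies, 60 min at RT, dual-wavelength HTRF readout.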

[7] = qHTS Assay for Identifying Gametocytocidal Compounds (AID 743244); also: potency is read from the fitted curve at half-maximal effect;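 as to max response: % is scaled to controls: 0 for no effect and ±100 for the full control effect; actives lower the fluorescent signal which means gametocytes are killed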; conditions: P. falciparum 3D7 stage III-V gametocytes, alamarBlue, 72 h; max response: active compounds read low
Summary of the method: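 Late gametocytes (III–V), P. falciparum 3D7; 72 h drug, then 24 h alamarBlue; resazurin reduction read by fluorescence.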

[8] = qHTS assay for small molecule agonists of the antioxidant response element (ARE) signaling pathway measured by Nrf2-dependant transcriptional activity (AID 720636; active = well fitted curve in the direction sought with a large enough effect in the repeat runs; an effect the other way counts as inactive or inconclusive; also: potency is read from the fitted curve at half-maximal effect)
Summary of the method: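 Reporter gene assay, HepG2 ARE-luc: 16 hr compound, 37 C, 5% CO2; read-out luciferase luminescence.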

[9] = qHTS assay for small molecule agonists of the antioxidant response element (ARE) signaling pathway measured by Nrf2-dependant transcriptional activity - cell viability counter screen (AID 720653; active = well fitted curve in the direction sought with a large enough effect in the repeat runs; an effect the other way counts as inactive or inconclusive; also: potency is read from the fitted curve at half-maximal effect; as to max response: % is scaled to controls: 0 for no effect and ±100 for the full control effect); conditions: ARE-bla HepG2 viability, CellTiter-Glo ATP luminescence, 16 h; max response: active compounds read low
Summary of the method: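 ARE-bla HepG2 cells treated with compounds for 16 h at 37C; this counter screen measures viability as intracellular ATP by CellTiter-Glo luminescence after 30 min at room temperature.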

T1 sequence (P35557 whole entry, looked up): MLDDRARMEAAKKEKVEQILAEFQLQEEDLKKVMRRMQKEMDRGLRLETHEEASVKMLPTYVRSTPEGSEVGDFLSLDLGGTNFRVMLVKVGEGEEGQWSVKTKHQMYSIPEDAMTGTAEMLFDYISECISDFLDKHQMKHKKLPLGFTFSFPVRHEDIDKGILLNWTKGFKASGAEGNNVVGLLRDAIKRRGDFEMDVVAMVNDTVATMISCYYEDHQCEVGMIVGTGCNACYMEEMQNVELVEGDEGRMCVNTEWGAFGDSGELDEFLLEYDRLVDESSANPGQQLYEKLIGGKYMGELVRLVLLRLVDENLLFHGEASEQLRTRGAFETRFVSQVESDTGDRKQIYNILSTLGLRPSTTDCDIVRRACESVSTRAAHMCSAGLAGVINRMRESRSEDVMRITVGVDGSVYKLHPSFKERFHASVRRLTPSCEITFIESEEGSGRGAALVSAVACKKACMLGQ
T1 sequence (Q14397 whole entry, looked up): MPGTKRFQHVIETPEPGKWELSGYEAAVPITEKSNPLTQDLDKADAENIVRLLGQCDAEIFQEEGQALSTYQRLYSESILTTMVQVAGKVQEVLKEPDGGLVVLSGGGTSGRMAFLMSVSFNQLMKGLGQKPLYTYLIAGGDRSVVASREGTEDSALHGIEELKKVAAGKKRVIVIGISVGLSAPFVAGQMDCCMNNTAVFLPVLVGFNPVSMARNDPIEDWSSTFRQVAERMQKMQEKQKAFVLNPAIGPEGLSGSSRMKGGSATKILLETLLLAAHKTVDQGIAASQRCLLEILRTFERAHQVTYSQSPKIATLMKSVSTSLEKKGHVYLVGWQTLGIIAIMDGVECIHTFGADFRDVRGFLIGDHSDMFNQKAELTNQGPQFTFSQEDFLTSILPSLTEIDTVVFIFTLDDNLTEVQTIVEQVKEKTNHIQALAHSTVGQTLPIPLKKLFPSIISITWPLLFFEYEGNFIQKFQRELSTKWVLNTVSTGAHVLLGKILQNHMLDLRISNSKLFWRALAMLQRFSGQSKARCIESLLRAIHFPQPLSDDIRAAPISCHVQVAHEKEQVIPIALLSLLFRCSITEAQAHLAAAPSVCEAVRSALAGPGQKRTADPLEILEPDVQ

CNc1ncnc2c1ncn2[C@@H]1O[C@H](CO)[C@@H](O)[C@H]1O
inactive: Potency [1] | Potency [2] | Potency [3] | outcome [4] | Potency [5] | Potency [6] | max response [7] 31.8%

C[N+]1(C)C2CC(OC(=O)[C@H](CO)c3ccccc3)CC1C1OC12 (some centres undefined)
inactive: Potency [1] | Potency [2] | Potency [3] | outcome [4] | Potency [5] | Potency [6] | max response [7] -7.69% and 8.7%

CCCn1c(=O)c2[nH]c(-c3ccc(OCC(=O)NCCN)cc3)nc2n(CCC)c1=O
inactive: Potency [1] | Potency [2] | Potency [3] | outcome [4] | Potency [5] | Potency [6]

COC(=O)c1c(C)[nH]c(C)c1C(=O)c1ccccc1Cc1ccccc1
inactive: Potency [1] | Potency [2] | Potency [3] | outcome [4] | Potency [5] | Potency [6] | max response [7] -0.767%

CN1CC(=O)N/C1=N/C(=O)Nc1cccc(Cl)c1
inactive: Potency [1] | Potency [2] | Potency [3] | outcome [4] | Potency [5] | Potency [6] | max response [7] 11.6% and 35.9%

O=C(O)CC1CC(c2ccccc2)=NO1 (centres undefined)
inactive: Potency [1] | Potency [2] | Potency [3] | outcome [4] | Potency [5] | Potency [6] | max response [7] -4.91%

CC1OC1P(=O)(O)O (centres undefined)
inactive: Potency [1] | Potency [2] | Potency [3] | outcome [4] | Potency [5] | Potency [6] | max response [7] -9.6%

c1ccc(-c2ccccn2)nc1
inactive: Potency [1] | Potency [2] | Potency [3] | outcome [4] | Potency [5] | Potency [6] | max response [7] 29.6%

COc1cc(OC)c(/C=C2/C(=O)Nc3ccccc32)c(OC)c1
inactive: Potency [1] | Potency [2] | Potency [3] | outcome [4] | Potency [5] | max response [7] 33.5%

CCCCCCCC/C=C\CCCCCCCC(=O)NCCO
inactive: Potency [1] | Potency [2] | Potency [3] | outcome [4] | Potency [5] | Potency [6] | max response [7] 8.34%

OCC1O[C@H]([S-])[C@H](O)[C@@H](O)[C@@H]1O.[Au+] (some centres undefined)
active: Potency [2] 16.4 µM | Potency [6] 15.8 µM | Potency [7] 2.82 µM
inactive: Potency [1] | Potency [3] | outcome [4] | Potency [5]

C=C[C@H]1CN2CC[C@@H]1C[C@@H]2[C@@H](O)c1ccnc2ccc(OC)cc12
inactive: Potency [1] | Potency [2] | Potency [3] | outcome [4] | Potency [5] | Potency [6]

CCCCN1CCC(n2c(=O)[nH]c3ccccc32)CC1
inactive: Potency [1] | Potency [2] | Potency [3] | outcome [4] | Potency [5] | Potency [6] | max response [7] 5.22%

CC(C)(C=O)Cc1cc(C(C)(C)C)c(O)c(C(C)(C)C)c1
inactive: Potency [1] | Potency [2] | Potency [3] | outcome [4] | Potency [5] | Potency [6] | max response [7] 8.22%

N#C/C(=C\c1ccc(O)c(O)c1)C(=O)NCc1ccccc1
inactive: Potency [1] | Potency [2] | Potency [3] | outcome [4] | Potency [5] | Potency [6] | max response [7] 12.2%

COc1cc(C(O)CO)ccc1OS(=O)(=O)O (centres undefined)
inactive: Potency [1] | Potency [2] | Potency [3] | outcome [4] | Potency [5] | Potency [6] | max response [7] 2.33%

O=C(O)c1cc(=O)c2c(Cl)cc(Cl)cc2[nH]1
inactive: Potency [1] | Potency [2] | Potency [3] | outcome [4] | Potency [5] | Potency [6] | max response [7] 14.4%

CN(C)CCCO[C@@H]1[C@H]2OC(C)(C)O[C@H]2O[C@@H]1[C@H](O)CO
inactive: Potency [1] | Potency [2] | Potency [3] | outcome [4] | Potency [5] | Potency [6] | max response [7] 19.5%

COC1=C(OC)C(=O)c2ccccc2C1=O
inactive: Potency [1] | Potency [2] | Potency [3] | outcome [4] | Potency [5] | Potency [6]
active: Potency [7] 3.98 µM

N#C/C(=C\c1ccc(-c2cc(Cl)ccc2Cl)o1)C(=O)Nc1cccc2ncccc12
inactive: Potency [1] | Potency [2] | Potency [3] | outcome [4] | Potency [5] | Potency [6] | max response [7] -7.88%

COc1ccccc1CNCCCCCCNCCCCCCCCNCCCCCCNCc1ccccc1OC
inactive: Potency [1] | Potency [2] | Potency [3] | outcome [4] | Potency [5] | Potency [6]
active: Potency [7] 1 µM

Nc1ncnc2c1ncn2[C@@H]1O[C@H](COP(=O)(O)OP(=O)(O)OP(=O)(O)OP(=O)(O)OC[C@@H]2O[C@H](n3cnc4c(N)ncnc43)[C@@H](O)[C@H]2O)[C@@H](O)[C@H]1O
active: Potency [1] 8.2 µM
inactive: Potency [2] | Potency [3] | outcome [4] | Potency [5] | max response [7] 11.9%

CN1[C@@H]2CC[C@H]1CC(OC(=O)C(CO)c1ccccc1)C2 (some centres undefined)
inactive: Potency [8] | max response [9] -6.68%

Nc1ccc(O)c(C(=O)O)c1
inactive: Potency [8] | max response [9] -2.51% and -1.43% | max response [7] 11.4%

CN(C)c1nc2c(Br)c(Br)c(Br)c(Br)c2[nH]1
inactive: Potency [1] | Potency [3] | outcome [4] | Potency [5] | Potency [6] | max response [7] 21.9%

CCCOC(=O)c1ccc(O)cc1
inactive: Potency [8] | max response [9] -5.7% and -1.43% and -2.37% | max response [7] -1.64% and -4.63%

O=C(O)c1ccccc1Nc1cccc(C(F)(F)F)c1
inactive: Potency [8] | max response [9] 0.398%

Oc1cc2c(cc1O)CN(C(=S)NCCc1ccc(Cl)cc1)CCC2
inactive: Potency [1] | Potency [3] | outcome [4] | Potency [5] | Potency [6]

Nc1cc(-c2ccncc2)c[nH]c1=O
inactive: Potency [8] | max response [9] -1.18% | max response [7] 14.6%

CCCCCCCCCCCCCCCCCC(=O)O
inactive: Potency [8] | max response [9] -2.11% and 6.03% and 17.1% | max response [7] -10.4%

COc1cc(/C=C/C(=O)CC(=O)/C=C/c2ccc(O)c(OC)c2)ccc1O
inactive: max response [9] -2.44%
active: Potency [8] 21.1 µM

CN(C)c1ccc(N=NS(=O)(=O)O)cc1
inactive: max response [9] -12.4% and -28.6%
active: Potency [8] 54.5 µM | Potency [7] 35.5 µM

CN(C)c1ccc(C(=C2C=CC(=[N+](C)C)C=C2)c2ccccc2)cc1
active: Potency [9] 6.31 µM
inactive: Potency [8]

NCCO
inactive: Potency [8] | max response [9] 3.76% | max response [7] 6.49%

Nc1nc2ccc([N+](=O)[O-])cc2s1
inactive: Potency [8] | max response [9] -4.37% | max response [7] 8.79%

O=C(O)/C=C\C(=O)O
inactive: Potency [8] | max response [9] -4.39%

O=C(OCc1ccccc1)c1ccccc1
inactive: Potency [8] | max response [9] -0.23% | max response [7] -5.44%

S=c1[nH]c2ccccc2s1
inactive: Potency [8] | max response [9] -14.2% and -2.08%

Fc1cccc(/C=N/N=C/c2cccc(F)c2)c1
inactive: Potency [1] | Potency [2] | outcome [4] | Potency [5] | Potency [6] | max response [7] 22.7%

c1cnc2c(c1)ccc1cccnc12
inactive: Potency [1] | Potency [2] | Potency [8] | max response [9] -9.05% | outcome [4] | Potency [5] | Potency [6]
active: Potency [7] 1.87 µM

NCC1OC(O[C@H]2[C@H](O)[C@@H](OC3C(O)C(N)CC(N)C3OC3OC(CO)C(O)C(O)C3N)O[C@@H]2CO)C(N)C(O)C1O (some centres undefined)
inactive: Potency [1] | Potency [2] | Potency [3] | outcome [4] | Potency [5] | max response [7] 40.6%

O=C(O)[C@H](O)[C@@H](O)[C@H](O)[C@H](O)CO
inactive: Potency [8] | max response [9] 21% | max response [7] -9.36% and 0.225%

C=CCCCCCCCCC(=O)O
inactive: Potency [8] | max response [9] 1.06% | max response [7] 8%

CCCCCCCCCCCCCCCC(=O)OC(C)C
inactive: Potency [8] | max response [9] -10.7% | max response [7] 3.03%

C#C[C@]1(O)CC[C@H]2[C@@H]3CCc4cc(O)ccc4[C@H]3CC[C@@]21C
inactive: Potency [8] | max response [9] 6.34% and 7.49% | max response [7] 16.7%

CC1(C)S[C@@H]2[C@H](NC(=O)[C@H](N)c3ccccc3)C(=O)N2[C@H]1C(=O)O
inactive: Potency [8] | max response [9] -0.498% | max response [7] 0.735%

O=C(O)c1cc(O)c(O)c(O)c1
inactive: Potency [8] | max response [9] -28.5%

N=C1N=C(N)c2cc3ccccc3cc21
inactive: Potency [8] | max response [9] -12.6%

c1ccc2sc(SSc3nc4ccccc4s3)nc2c1
inactive: Potency [8] | max response [9] -3.31% and 10.5% | max response [7] 10.7%

O=C1CN(/N=C/c2ccc([N+](=O)[O-])o2)C(=O)N1
inactive: Potency [8] | max response [7] 3.97%

NC[C@H]1O[C@@H](n2cnc3c(N)ncnc32)[C@H](O)[C@@H]1O
inactive: Potency [1] | Potency [2] | Potency [3] | outcome [4] | Potency [5] | max response [7] -2.15%

CC(C)OC(=O)c1cc(C(=O)OC(C)C)cc([N+](=O)[O-])c1
inactive: Potency [8] | max response [9] -4.4% | max response [7] 4.99%

CC(C)CC(NP(=O)(O)O[C@@H]1O[C@@H](C)[C@H](O)[C@@H](O)[C@H]1O)C(=O)NC(Cc1c[nH]c2ccccc12)C(=O)O (some centres undefined)
inactive: Potency [1] | Potency [2] | Potency [3] | outcome [4] | Potency [5] | max response [7] 18.7%

NC(N)=NC(=O)c1nc(Cl)c(N2CCCCCC2)nc1N
active: Potency [7] 0.891 µM
inactive: Potency [1] | Potency [3] | outcome [4] | Potency [5]

Nc1ccc(O)c([N+](=O)[O-])c1
inactive: max response [9] -1.19% and -1.35% | max response [7] -7.22%

CC1CN(S(=O)(=O)c2cccc3cnccc23)CCN1 (centres undefined)
inactive: Potency [1] | Potency [2] | Potency [3] | outcome [4] | Potency [5] | max response [7] 23.3%
